Data from PubChem BioAssay AID1508622 (National Center for Advancing Translational Sciences (NCATS), 2021).
The source made the active and inactive calls. Calls come from the whole dose curve; as a rule, active = well fitted activation curve with a large enough effect; inconclusive = small, poorly fitted or top-dose-only effect; inactive = no such curve, though single readings can be large or run the other way.

experiment: Confirmatory qHTS for Identification of Small Molecule Activators of Huntingtin-Antisense Promoter Activity; details: HEK293 HTT-AS promoter firefly luciferase reporter, 24 h; series mostly up to 57.5 µM
In short: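 Plated reporter HEK293 cells (24 h) received library compounds at up to 57.5 uM final or 50 uM PTC124, incubated 24 h at 37C; firefly luciferase luminescence was then recorded with Dual-Glo reagent.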

Potency, inactive:
CCCCN1CC(c2nc3ccccc3n2CCCCOc2ccccc2C)CC1=O (centres undefined), CC(=O)c1ccc(NC(=O)c2ccc(-c3nc(CSc4ccc(C)cc4)c(C)o3)cc2)cc1, CCCCOc1ccc(C(=O)Nc2ccc3c(c2)CCCN3C(=O)c2cccs2)cc1, COc1cccc(NC(CNS(=O)(=O)c2ccc(Cl)cc2)c2ccccc2)c1 (centres undefined), C[n+]1cc2c3c(ccc2c2ccc4cc5c(cc4c21)OCO5)OCO3, CCN(CCCNC(=O)CSc1cc(=O)n(CC)c2ccccc12)c1ccccc1, Cc1ccc(NC(=O)c2ccc(F)c(S(=O)(=O)N3CCc4ccccc4C3)c2)cc1F, Cc1nc(-c2ccc(Cl)cc2)sc1CCNC(=O)Cc1ccc(F)cc1, CCOc1ccc(-c2cc(C)n3nc(C(=O)Nc4ccc(C)c(C)c4)cc3n2)cc1, COc1ccc(-n2nc3c(N4CCCC(C(=O)NCCc5ccc(C)cc5)C4)nnc(C)c3c2C)cc1 (centres undefined), COc1ccc(-n2ccnc2SCC(=O)Nc2cccc(OC)c2)cc1, Cc1cccc(CS(=O)(=O)Cc2ccc(C(=O)NCc3ccc(Cl)cc3)o2)c1, CCOc1ccc(CNC(=O)c2ccc3nc(Cc4ccc(OC)cc4)oc3c2)cc1OC, C#CCOc1ccc(-c2nnc(Nc3cccc(C)c3)c3ccccc23)cc1, CCOc1ccc(CCNC(=O)c2cc3c(-c4cccc(OC)c4)nn(C)c3s2)cc1OCC, CCc1ccc(NC(=O)C2CCCN(S(=O)(=O)c3ccc(F)cc3)C2)cc1 (centres undefined), Cc1ccccc1CNC(=O)c1ccc(-c2nc(CS(=O)(=O)c3ccccc3)c(C)o2)cc1, COc1cc(Br)c(C2CC(=O)Nc3cc4c(cc32)OCCO4)cc1OC (centres undefined), CCCOc1ccccc1C(=O)N1CCC(c2nc3ccccc3s2)CC1, COc1ccc(Cl)cc1Nc1sc(C(=O)c2ccccc2)c(N)c1C(=O)Nc1ccccc1, COc1ccc(NC(=O)CSc2oc(-c3cccs3)nc2S(=O)(=O)c2ccccc2)c(OC)c1, CO[C@H]1C=CC=C(C)C(=O)NC2=CC(=O)C(NCCN(C)C)=C(C[C@@H](C)C[C@H](OC)[C@@H](O)[C@@H](C)C=C(C)[C@@H]1OC(N)=O)C2=O, Cn1c(=O)n(C)c2cc(NS(=O)(=O)c3ccccc3)c(NCc3ccccc3)cc21, Cn1c(=O)c2sccc2n2c(CCCC(=O)Nc3ccc(Oc4ccc(Cl)cc4)cc3)nnc12, COc1cccc(NC(=O)c2oc3ccc(S(=O)(=O)N4CCCCCC4)cc3c2C)c1, Cc1cc(C)cc(NC(=O)CCCn2c3ccccc3c(=O)c3ccccc32)c1, O=C(c1ccc2c(c1)CCN2S(=O)(=O)c1ccc(Cl)cc1)N1CCN(c2ccccc2F)CC1, COc1ccc(Nc2nc(-c3ccc(C)cc3)nc3ccccc23)c(OC)c1, CCc1ccc(CNC(=O)c2cccc(-n3c(C)nc4cccnc43)c2)cc1, CCCSCCCNC(=O)c1cc2n(n1)CCCN(Cc1ccc(C)cc1)C2=O, O=C(Nc1ccc(F)cc1F)c1ccc2c(c1)CCN2S(=O)(=O)c1ccc(Cl)cc1, CCCOCc1cc(CN2CCN(c3cccc(Cl)c3)CC2)c(O)c2ncccc12, COc1ccc(NC(=O)Cn2nc(-c3ccncc3)ccc2=O)cc1Cl, COc1ccc(CCNC(=O)c2c(C)nn(-c3ccc(F)cc3)c2-n2cccc2)cc1OC, CN[C@H]1[C@@H](O)[C@@H]2O[C@@H]3O[C@H](C)CC(=O)[C@]3(O)O[C@@H]2[C@@H](NC)[C@H]1O, COc1ccccc1NC(=O)CSc1nnc2c(n1)[nH]c1ccccc12, COc1ccccc1C(=O)Nc1nnc(SCc2cc(=O)c3ccccc3[nH]2)s1, Cc1ccc(NC(=O)C2CCCN2S(=O)(=O)c2ccc3c(c2)CCCC(=O)N3)cc1C (centres undefined), CCc1ccc(NC(=O)C2CCCN2S(=O)(=O)c2ccc3c(c2)CCCC(=O)N3)cc1 (centres undefined)
